Source: PubChem
An excerpt weighted towards active compounds, which were near 6.1% of everything screened.
ATXN2 expr inh: Primary qHTS for Inhibitors of ATXN expression; HEK-293 ATXN2-luciferase reporter, luminescence, 24 h; actives 0.72% (n = 360,000); AID 1745845, 2022; Potency, µM (series often up to 57 µM), inactives show at the highest dose activity change, negative = inhibition, usual class: inhibitors; further: on the % scale 0 is the no-effect control and ±100 the full control effect; nearly all actives have a fitted effect of over 55% in size
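ATXN2-luciferase reporter cells (luciferase flanked by upstream and downstream ATXN2 gene portions) were treated 24 h at 37 °C with compounds at up to 57 uM. SteadyGlo luminescence gave expression; GF-AFC fluorescence gave viability.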
RORg inh: qHTS for inhibitors of ROR gamma transcriptional activity | Nuclear receptor ROR-gamma (Mus musculus), P51450 | Drosophila S2 Gal4-RORgamma UAS-luciferase reporter, 20 h | Potency, µM (titrated, usually from 53.6 µM), for the others: top-dose activity change, negative = inhibition, actives largely listed as inhibitors | actives 5.4% (n = 310,000); further: on the % scale 0 is the no-effect control and ±100 the full control effect; nearly all actives have a fitted effect of over 60% in size
Target sequence (P51450 whole entry, looked up, the tested form may be a part): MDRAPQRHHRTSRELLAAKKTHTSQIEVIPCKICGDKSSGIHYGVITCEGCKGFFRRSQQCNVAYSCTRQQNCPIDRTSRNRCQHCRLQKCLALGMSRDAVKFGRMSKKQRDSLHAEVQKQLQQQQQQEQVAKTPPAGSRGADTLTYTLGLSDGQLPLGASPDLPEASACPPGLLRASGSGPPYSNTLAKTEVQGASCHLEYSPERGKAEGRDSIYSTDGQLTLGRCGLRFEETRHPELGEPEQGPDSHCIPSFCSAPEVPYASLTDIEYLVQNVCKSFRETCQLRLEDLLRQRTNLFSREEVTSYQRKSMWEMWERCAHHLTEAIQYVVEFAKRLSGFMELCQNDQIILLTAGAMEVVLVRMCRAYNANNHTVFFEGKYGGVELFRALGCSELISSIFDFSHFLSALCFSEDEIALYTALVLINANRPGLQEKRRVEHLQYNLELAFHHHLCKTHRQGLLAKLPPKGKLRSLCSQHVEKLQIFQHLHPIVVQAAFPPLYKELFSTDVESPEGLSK
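Luciferase reporter read in Schneider cells carrying Gal4-RORγ (mouse) and UAS-Photinus luciferase; cells given compound 1 h before 700 uM copper sulfate induction, then incubated 20 h at ambient temperature.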
Gal4-VP16 FLuc: VP16 counterscreen qHTS for inhibitors of ROR gamma transcriptional activity; Drosophila S2 Gal4-VP16 UAS-luciferase, luminescence, 20 h; Potency, µM (titrated, usually from 53.6 µM), inactives show top-dose activity, negative = inhibition, most hits filed as inhibitors; actives 3.5% (n = 310,000);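 further: Gal4-VP16 expression switched on by copper sulfate through the metallothionein promoter; on the % scale 0 is the no-effect control and ±100 the full control effect; nearly all actives have a fitted effect of over 50% in size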
HepG2 viability: qHTS for Inhibitors of TGF-b: Cytotox Counterscreen | HepG2 CAGA-GFP viability, ATP luminescence, 18 h | Potency, µM (doses to about 46.1 µM), for the others: top-dose activity change, negative = cytotoxicity, usual class: cytotoxic | actives 0.76% (n = 410,000) | AID 588856, 2011
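HepG2 CAGA-GFP cells (1000/well, DMEM with 1% FBS) received compound, then TGF-beta at 500 pg/mL final, and were incubated 18 hours at 37 degrees C. Viability was read by CellTiter-Glo luminescence. Media-only wells were set as complete cell-killing and DMSO as no toxicity.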
S2 tox: Viability Counterscreen for Primary qHTS for Inhibitors of ATXN expression; AID 651635, 2014; Potency, µM (titrated, usually from 56.7 µM), actives largely listed as cytotoxic; actives 0.49% (n = 400,000); S2 cells (HEK-293 line with an ATXN2-luciferase reporter) viability, CellTiter-Fluor protease fluorescence, 24 h; further: nearly all actives have a fitted effect of over 40% in size
TGFb inhibitor: qHTS for Inhibitors of TGF-b; HepG2 CAGA-GFP TGF-b/SMAD3 reporter, GFP fluorescence, 18 h; TGF-beta stimulated, 500 pg/mL final; Potency, µM (top dose mostly 46.1 µM), for inactives: top-dose activity, negative = inhibition, usual class: inhibitors; actives 1.2% (n = 410,000); AID 588855, 2011; further: on the % scale 0 is the no-effect control and ±100 the full control effect; nearly all actives have a fitted effect of over 65% in size
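GFP signal (ex488/em500-530) from TGF-beta-stimulated HEPG2 CAGA-GFP cells, 500 pg/mL final, 18 h at 37 degrees C in DMEM plus 1% FBS, normalized to unstimulated and DMSO-stimulated controls.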
The depositor's hits bear a star; [ ] = dose if it differs, or a comment. The call rests on the fitted dose curve; in most records, active means well fitted curve in the direction sought with a large enough effect; inconclusive means small, poorly fitted or top-dose-only effect, or another doubt; inactive means no such curve, though single readings can be large; an effect the other way counts as inactive or inconclusive. Potency means the concentration at half of the fitted maximal effect.

Screening COc1ccc(CCNC(=O)Cn2nc(C)n3c(cc4occc43)c2=O)cc1OC returned ATXN2 expr inh 12%, HepG2 viability 0%, S2 tox inactive and TGFb inhibitor -1%.
For C=CCc1cccc(/C=N/NC(=O)CCCNc2ccc(C)cc2)c1O the results were ATXN2 expr inh inconclusive, RORg inh 1µM*, Gal4-VP16 FLuc 2µM*, HepG2 viability -91%, S2 tox inactive and TGFb inhibitor inconclusive.
For Cc1cc(C(=O)N2CCc3ccccc3C2)n[nH]1 the results were ATXN2 expr inh 22%, RORg inh 4%, Gal4-VP16 FLuc 20%, HepG2 viability 13%, S2 tox inactive and TGFb inhibitor 12%.
`CC(C)OCCCNC(=O)c1ccc(Br)cc1` gave RORg inh 9%, Gal4-VP16 FLuc inconclusive, HepG2 viability -18% and TGFb inhibitor 11%.
Screening CCc1ccc(N2C(=O)C(Cl)=C(N3CCOCC3)C2=O)cc1 returned ATXN2 expr inh -1%, RORg inh 30%, Gal4-VP16 FLuc 13µM*, HepG2 viability -13%, S2 tox inactive and TGFb inhibitor 3%.
Screening CCOC(=O)COn1c(-n2nc(C)cc2C)nc2ccccc2c1=O returned ATXN2 expr inh -18%, RORg inh 18µM*, Gal4-VP16 FLuc 14µM*, HepG2 viability -12%, S2 tox inactive and TGFb inhibitor -1%.
For CC1=NN(C(=O)c2ccc(C)cc2)C(O)(C(F)(F)OC(F)(F)F)C1 (centres undefined) the results were ATXN2 expr inh 3%, RORg inh 6.3µM*, Gal4-VP16 FLuc 11µM*, HepG2 viability -17%, S2 tox inconclusive and TGFb inhibitor -3%.
For CC[C@H](C)[C@@H]1NC(=O)[C@@H](CC(C)C)NC(=O)[C@H](C(C)C)NC(=O)[C@H]2CSSC[C@H](NC1=O)C(=O)N2 the results were ATXN2 expr inh 0.79µM*, HepG2 viability 1.1µM*, S2 tox inconclusive and TGFb inhibitor 1.3µM*.
Screening CC1(C)C(=O)C=C[C@@]2(C)C1C=C[C@@]1(C)C2CC[C@@]2(C)C(c3ccoc3)OC(=O)C3OC312 (some centres undefined) returned RORg inh 7.1µM* and Gal4-VP16 FLuc 6%.
COc1ccc2[nH]cc(CCNC(=S)NCCc3ccccc3)c2c1 was read as ATXN2 expr inh 8%, RORg inh 11µM*, Gal4-VP16 FLuc -23%, HepG2 viability -43%, S2 tox inactive and TGFb inhibitor inconclusive.
`C[C@@H]1CCN(C(=O)CC#N)C[C@H]1N(C)c1ncnc2[nH]ccc12` gave ATXN2 expr inh 33%.
`O=C(C=Cc1ccc(CN(CCO)CCc2c[nH]c3ccccc23)cc1)NO` gave ATXN2 expr inh -52%.
Cc1cc(N/N=C2/CCCc3ccccc32)nc2ccccc12 was read as ATXN2 expr inh -3%, RORg inh 2µM*, Gal4-VP16 FLuc 11µM*, HepG2 viability 11µM*, S2 tox inconclusive and TGFb inhibitor 16µM*.
CCc1cc(C(=O)N2CCOc3ccc(CN4CCN(Cc5ccccn5)CC4)cc3C2)no1 was read as S2 tox inactive.
`COc1ccccc1C1c2[nH]c3ccccc3c2C[C@H]2C(=O)N(C3CCN(Cc4ccccc4)CC3)CC(=O)N12` (some centres undefined) gave ATXN2 expr inh -24%, RORg inh -1%, Gal4-VP16 FLuc -12%, HepG2 viability -43%, S2 tox inconclusive and TGFb inhibitor 11µM*.
For N#C/C(=C1\C(=O)Nc2c(Cl)cc(Cl)cc21)c1nnc2n1CCCCC2 the results were ATXN2 expr inh -6%, RORg inh 16µM*, Gal4-VP16 FLuc inconclusive, HepG2 viability 10%, S2 tox inactive and TGFb inhibitor -29%.
S=c1[nH]nc(-c2cccs2)n1/N=C/c1c(Cl)cccc1Cl was read as ATXN2 expr inh -20%, RORg inh 11µM*, Gal4-VP16 FLuc -26%, HepG2 viability -1%, S2 tox inactive and TGFb inhibitor 1%.
Screening COC(=O)c1ccc(-n2c(/C=C/c3cc(OC)c(OC)c(OC)c3)nc3cc(Cl)ccc3c2=O)cc1 returned HepG2 viability -1% and TGFb inhibitor 12%.
Screening Cc1nc2c(C(=O)NCCc3ccc(Cl)cc3)c[nH]n2c(=O)c1Cc1ccccc1F returned ATXN2 expr inh -12%, HepG2 viability 16µM*, S2 tox inactive and TGFb inhibitor 13µM*.
Screening O=c1[nH]cnc2scc(-c3ccccc3)c12 returned ATXN2 expr inh 1%, RORg inh 28%, Gal4-VP16 FLuc 6%, HepG2 viability -12%, S2 tox inactive and TGFb inhibitor -15%.
Cc1ccc(O)c(CNCCNCc2cc(C)ccc2O)c1 was read as ATXN2 expr inh inconclusive, HepG2 viability -64%, S2 tox inactive and TGFb inhibitor inconclusive.
For O=C(c1ccc(-c2ccccc2)cc1)C1CCCN(C(=O)c2ccncc2)C1 (centres undefined) the results were ATXN2 expr inh -25%, RORg inh -1%, Gal4-VP16 FLuc 0%, HepG2 viability -20%, S2 tox inactive and TGFb inhibitor -20%.
`Cc1cc(N(C)C)cc(C)c1C=O` gave HepG2 viability -8% and TGFb inhibitor -16%.
For COc1ccc2nc3oc(C(=O)NCc4ccccc4OC)cc3cc2c1 the results were ATXN2 expr inh 12%, HepG2 viability -12%, S2 tox inactive and TGFb inhibitor -19%.
O=C(O)C1=NC(C(=O)O)CC(C=CN2c3cc(O)c(OC4OC(CO)C(O)C(O)C4O)cc3CC2C(=O)O)=C1 (centres undefined) was read as ATXN2 expr inh 8%.
Screening NNC(=O)c1cccc(COc2ccccc2Br)c1 returned ATXN2 expr inh inconclusive, RORg inh inconclusive, Gal4-VP16 FLuc inconclusive, HepG2 viability -17%, S2 tox inactive and TGFb inhibitor -7%.
CCn1nc(NC(=O)c2ccncc2)c2cc3cccc(C)c3nc21 was read as ATXN2 expr inh -1%, RORg inh 1%, Gal4-VP16 FLuc 4%, HepG2 viability 2%, S2 tox inactive and TGFb inhibitor -1%.
